According to PubChem BioAssay (NCI):
The panel holds about 79,000 compounds, 15% with a hit somewhere; the sample as a whole holds those more often. Values without a mark were called inactive. The source made the active and inactive calls. No stated cut-off is given here; in the data, active means growth inhibition above about 70%; inactive means the rest.

Columns and labels:
[1] = NCI Yeast Anticancer Drug Screen. Data for the rad50 strain (AID 155);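 further: 0% = growth of vehicle-only cultures of the same strain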; details: S. cerevisiae rad50 strain growth inhibition; at 50.0 µM; active compounds read high
Outline: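 Inhibition values express reduced yeast growth in compound-treated cultures relative to vehicle-treated controls.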

[2] = NCI Yeast Anticancer Drug Screen. Data for the mec2-1 strain (AID 157); details: S. cerevisiae mec2-1 strain, at 50.0 µM, active compounds read high
Outline: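 Compounds were applied to mec2-1 yeast cells. Their growth was then compared with that of vehicle-treated cultures to give growth inhibition.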

[3] = NCI Yeast Anticancer Drug Screen. Data for the sgs1 mgt1 strain (AID 161);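 further: 0% = growth of cultures given vehicle only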; details: S. cerevisiae sgs1 mgt1 strain, at 50.0 µM, active compounds read high
Outline: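 Percent growth inhibition was derived by comparing compound-exposed mutant yeast with vehicle-exposed cultures. The strain carries alterations in DNA damage repair.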

[4] = NCI Yeast Anticancer Drug Screen. Data for the cln2 rad14 strain (AID 165);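 further: 0% = growth equal to vehicle treated cultures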; details: S. cerevisiae cln2 rad14 strain, at 50.0 µM, active compounds read high
Outline: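 Strain: cln2 rad14 yeast, altered in cell cycle control and DNA damage repair. Read-out: growth inhibition vs vehicle.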

[5] = NCI Yeast Anticancer Drug Screen. Data for the bub3 strain (AID 167); details: S. cerevisiae bub3 mutant strain, at 50.0 µM, active compounds read high
Outline: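 Steps: expose the mutant yeast strain to compound; grow alongside vehicle-treated cultures; measure growth; express inhibition against the vehicle cultures.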

[6] = NCI Yeast Anticancer Drug Screen. Data for the mlh1 rad18 strain (AID 175); details: S. cerevisiae mlh1 rad18 strain growth inhibition; at 50.0 µM; active compounds read high
Outline: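 A repair-deficient yeast strain is exposed to test compound, and growth is scored relative to vehicle-treated controls.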

Cc1cc(=O)[nH]c(Nc2nc3cc(C)c(C)cc3[nH]2)n1
growth inhibition [1]: 9.6%
growth inhibition [2]: -4.9%
growth inhibition [3]: 2.05%
growth inhibition [4]: 9.2%
growth inhibition [5]: -8.2%
growth inhibition [6]: -8.4%

CCOC(=O)C1=NC(c2ccccc2)N(c2ccccc2)C1c1ccccc1 (centres undefined)
growth inhibition [1]: -9%
growth inhibition [2]: -8.5%
growth inhibition [3]: 17.9%
growth inhibition [4]: -0.75%
growth inhibition [5]: 10.3%
growth inhibition [6]: 8.3%

NC(=O)C(Cc1ccc(O)cc1)NC(=O)c1cccnc1 (centres undefined)
growth inhibition [1]: -7.3%
growth inhibition [2]: 0.7%
growth inhibition [3]: -0.95%
growth inhibition [4]: -2.05%
growth inhibition [5]: -9.05%
growth inhibition [6]: 4.35%

C=CCOC(=O)OCCOC(=O)OCC=C
growth inhibition [1]: 6.4%
growth inhibition [2]: -4.7%
growth inhibition [3]: -2.05%
growth inhibition [4]: -1.55%
growth inhibition [5]: 24.1%
growth inhibition [6]: -1.55%

O=C1NC(=O)C2(CCN(Cc3ccccc3)CC2)N1c1ccccc1
growth inhibition [1]: 8.95%
growth inhibition [2]: 0.1%
growth inhibition [3]: -5.1%
growth inhibition [4]: 6%
growth inhibition [5]: 13.3%
growth inhibition [6]: 3.15%

CC(=O)c1c(C)n(-c2ccccc2)c2c1nnc1ccccc12
growth inhibition [1]: 3.3%
growth inhibition [2]: 3.65%
growth inhibition [3]: 22.2%
growth inhibition [4]: -8.65%
growth inhibition [5]: -5.65%
growth inhibition [6]: 4.15%

Cc1cc(N(CCC#N)CCC#N)ccc1/C(N=Nc1ccc(Cl)cc1)=N\NC(=O)c1ccccc1
growth inhibition [1]: 1.3%
growth inhibition [2]: -2.65%
growth inhibition [3]: -0.5%
growth inhibition [4]: -10.2%
growth inhibition [5]: -7.3%
growth inhibition [6]: -31.1%

CC(C)C(=O)OC1(Cc2cccc[n+]2C)CCCCC1
growth inhibition [1]: 8.8%
growth inhibition [2]: 9.6%
growth inhibition [3]: 22.6%
growth inhibition [4]: 27.4%
growth inhibition [5]: 12.9%
growth inhibition [6]: 1.45%

CCCCNC(=O)/C(=C\c1ccccc1)NC(C)=O
growth inhibition [1]: 50.1%
growth inhibition [2]: 12.1%
growth inhibition [3]: 0.85%
growth inhibition [4]: -8.45%
growth inhibition [5]: 10.9%
growth inhibition [6]: -14.2%

O=c1cc(-c2ccccc2)oc2c(-c3cc(Cl)cc4c(=O)cc(-c5ccccc5)oc34)cc(Cl)cc12
growth inhibition [1]: -6.65%
growth inhibition [2]: 23.4%
growth inhibition [3]: 13.7%
growth inhibition [4]: -3.1%
growth inhibition [5]: -2.2%
growth inhibition [6]: 79.3% (active)

O=c1c(-c2ccc(O)cc2)coc2cc(O)cc(O)c12
growth inhibition [1]: 8.85%
growth inhibition [2]: -6.15%
growth inhibition [3]: 18.1%
growth inhibition [4]: 3.65%
growth inhibition [5]: 11.4%
growth inhibition [6]: 5%

CCC(CC)C(=O)OCCCCC1CCCO1 (centres undefined)
growth inhibition [1]: 6.25%
growth inhibition [2]: 11.2%
growth inhibition [3]: 4.75%
growth inhibition [4]: -16.6%
growth inhibition [5]: 12.2%
growth inhibition [6]: -2.65%

Fc1ccc(CSC(=S)Nc2ccc(I)cc2)cc1
growth inhibition [1]: 98.8% (active)
growth inhibition [2]: 99.2% (active)
growth inhibition [3]: 99.2% (active)
growth inhibition [4]: 99.2% (active)
growth inhibition [5]: 98.7% (active)
growth inhibition [6]: 99% (active)

Cc1ccc(CNC(=O)NCCCCCCNC(=O)NCc2ccc(C)cc2)cc1
growth inhibition [1]: -29.4%
growth inhibition [2]: -6.45%
growth inhibition [3]: -9.95%
growth inhibition [4]: -20.3%
growth inhibition [5]: -2.95%
growth inhibition [6]: -1.1%

CC[N+](CC)(CC)CCO
growth inhibition [1]: -11.6%
growth inhibition [2]: -23.6%
growth inhibition [3]: -10.9%
growth inhibition [4]: 20.7%
growth inhibition [5]: -11.5%
growth inhibition [6]: -18.5%

CCOC(=O)/C(F)=C/c1cccc([N+](=O)[O-])c1
growth inhibition [1]: 13.4%
growth inhibition [2]: 8.8%
growth inhibition [3]: -5.35%
growth inhibition [4]: 10.1%
growth inhibition [5]: 7.95%
growth inhibition [6]: 19.8%

O=C(NCC1CC1)Nc1cccc2ccccc12
growth inhibition [1]: -19.1%
growth inhibition [2]: -3.4%
growth inhibition [3]: -2%
growth inhibition [4]: -54.7%
growth inhibition [5]: -14%
growth inhibition [6]: -5.1%

COc1ccc(C(=O)C(C)(c2nc3n(c2O)C(=N)N=N3)c2nc3n(c2O)C(=N)N=N3)cc1 (centres undefined)
growth inhibition [1]: -8.8%
growth inhibition [2]: 4.45%
growth inhibition [3]: 0.75%
growth inhibition [4]: -8.85%
growth inhibition [5]: 5.8%
growth inhibition [6]: -7.95%

Cc1ccc(S(=O)(=O)c2ccccn2)cc1
growth inhibition [1]: -37.2%
growth inhibition [2]: -11.2%
growth inhibition [3]: -9.35%
growth inhibition [4]: -1.7%
growth inhibition [5]: -13%
growth inhibition [6]: -24.1%
